# According to the supplement of paper PMC3545927:
# This is one part of the list. How many sequences the whole screen found active is unknown.
# Target: furin, P09958
# Experiment: furin cleavage Z-score vs untreated control; higher = more cleavage, active = 3.5 or more, inactive = 1 or less, 8 variable residues between constant flanks
# Summary of the method: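 The cleavage Z-score is the log read count relative to furin-free reactions, lowess-adjusted and scaled by median absolute deviation. Counts came from sequencing DNA released from bead-bound 8-mer peptide–cDNA fusions after digestion with purified furin for 7.5, 15 or 30 min.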
# 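Note: purified furin at 1:10 enzyme:substrate in 50 mM HEPES pH 7.5.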
# Sequence of furin, P09958 (P09958 whole entry): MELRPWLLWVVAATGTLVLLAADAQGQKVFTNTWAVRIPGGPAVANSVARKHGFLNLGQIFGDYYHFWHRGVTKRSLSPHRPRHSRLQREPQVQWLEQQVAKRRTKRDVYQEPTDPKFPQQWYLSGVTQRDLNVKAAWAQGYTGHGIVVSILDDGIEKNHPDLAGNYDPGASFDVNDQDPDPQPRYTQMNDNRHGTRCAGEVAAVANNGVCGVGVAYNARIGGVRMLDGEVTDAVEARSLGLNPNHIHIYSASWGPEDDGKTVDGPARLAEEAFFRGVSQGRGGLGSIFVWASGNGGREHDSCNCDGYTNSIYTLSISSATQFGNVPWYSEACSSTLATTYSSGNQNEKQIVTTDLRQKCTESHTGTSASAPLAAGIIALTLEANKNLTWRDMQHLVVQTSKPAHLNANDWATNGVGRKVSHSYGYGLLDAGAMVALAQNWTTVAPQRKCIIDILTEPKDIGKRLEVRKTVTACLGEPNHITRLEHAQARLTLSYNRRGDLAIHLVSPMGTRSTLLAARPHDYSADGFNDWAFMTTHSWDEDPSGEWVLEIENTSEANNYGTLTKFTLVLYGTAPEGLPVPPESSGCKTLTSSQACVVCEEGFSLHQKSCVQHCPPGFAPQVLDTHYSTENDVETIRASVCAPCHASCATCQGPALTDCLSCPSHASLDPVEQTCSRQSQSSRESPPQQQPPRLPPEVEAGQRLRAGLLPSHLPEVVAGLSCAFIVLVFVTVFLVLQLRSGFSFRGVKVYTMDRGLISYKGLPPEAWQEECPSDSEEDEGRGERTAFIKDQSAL
Sequence,furin cleavage Z-score (7.5 min),furin cleavage Z-score (15 min),furin cleavage Z-score (30 min)
CAGVLAALAAAGNASASA [HC993],1.76,0.568 (inactive),-0.149 (inactive)
CASTPCSAYLAGNASASA [HC2549],0.127 (inactive),-0.0969 (inactive),0.416 (inactive)
CAEVVTRTWVAGNASASA [HC150],-0.769 (inactive),-0.617 (inactive),1.23
CAMEMCSQHLAGNASASA [HC1706],1.54,2.05,0.326 (inactive)
CALPDRRRRFAGNASASA [FS-1027],6.3 (active),8.87 (active),8.99 (active)
CASDFKTWLKAGNASASA [HC1155],-1.27 (inactive),-1.41 (inactive),-0.384 (inactive)
CARRRRSLRRAGNASASA [FS-2454],3.55 (active),3.5 (active),6.12 (active)
CARRRRSLPRAGNASASA [FS-2797],4.48 (active),5.79 (active),7.11 (active)
CARRRSRNLGAGNASASA [HC217],4.75 (active),6.64 (active),6.07 (active)
CARRRRSLPGAGNASASA [FS-1788],6.91 (active),8.64 (active),6.57 (active)
CAIGGHYVQMAGNASASA [HC625],1.06,1.02,-0.429 (inactive)
CAVILDSFDPAGNASASA [HC1286],-0.325 (inactive),-0.389 (inactive),1.13
CAVVICSMSYAGNASASA [HC2024],-0.215 (inactive),-0.424 (inactive),-0.762 (inactive)
CAEVPCHRWSAGNASASA [HC2388],0.964 (inactive),1.69,1.98
CASWHLNSTAAGNASASA [HC370],0.22 (inactive),-0.449 (inactive),0.876 (inactive)
CAKRRRSLHHAGNASASA [FS-1672],4.3 (active),5.5 (active),6.07 (active)
CARRRRCLNGAGNASASA [FS-1783],5.37 (active),5.63 (active),3.81 (active)
CASTPCSAHHAGNASASA [HC2575],-0.38 (inactive),-0.288 (inactive),0.459 (inactive)
CARRRRSLPEAGNASASA [FS-2796],9.29 (active),10.5 (active),8.81 (active)
CARPWRDLPEAGNASASA [FS-3031],-1.17 (inactive),0.355 (inactive),-0.221 (inactive)
CARRRRSFRRAGNASASA [FS-376],5.2 (active),6.31 (active),8.15 (active)
CADSRGSLLSAGNASASA [HC734],-0.053 (inactive),-0.939 (inactive),-0.328 (inactive)

Sequence,furin cleavage Z-score (7.5 min),furin cleavage Z-score (15 min),furin cleavage Z-score (30 min)
CATSPCSGSWAGNASASA [HC1857],-0.464 (inactive),-0.0771 (inactive),-1.88 (inactive)
CASFPCSAHLAGNASASA [HC2487],-0.137 (inactive),-0.966 (inactive),-0.392 (inactive)
CAQPIPKARRAGNASASA [HC192],-0.161 (inactive),1.41,-0.434 (inactive)
CARPLRSSERAGNASASA [FS-2056],-0.31 (inactive),-0.454 (inactive),-0.848 (inactive)
CAGPLRSKRRAGNASASA [FS-128],3.54 (active),3.82 (active),0.894 (inactive)
CAGVYLLPRRAGNASASA [HC177],-0.35 (inactive),0.113 (inactive),0.636 (inactive)
CAQPTRSKRRAGNASASA [FS-140],8.89 (active),11.6 (active),8.5 (active)
CARPTRPLEVAGNASASA [FS-2747],-0.707 (inactive),-0.831 (inactive),0.199 (inactive)
CARLHRFAPPAGNASASA [HC1225],-1.52 (inactive),1.01,0.153 (inactive)
CARRQRGAEAAGNASASA [FS-1782],0.38 (inactive),-0.365 (inactive),1.17
CARSFRSVRSAGNASASA [FS-3233],-0.0905 (inactive),1.16,1.57
CAMTRYSAPPAGNASASA [HC1542],1.05,-0.0414 (inactive),-1.39 (inactive)
CARLPRSVRSAGNASASA [FS-1263],5.43 (active),4.73 (active),4.77 (active)
CARLPRGAEAAGNASASA [FS-1743],3.99 (active),2.77,3.19
CARFWKSAPPAGNASASA [FS-2140],-0.578 (inactive),0.202 (inactive),-1.15 (inactive)
CALLISQAEAAGNASASA [HC530],-0.545 (inactive),-1.15 (inactive),-0.368 (inactive)
CARLPRSAPPAGNASASA [FS-2572],5.97 (active),5.41 (active),5.19 (active)
CAPAPSGCPPAGNASASA [HC1346],-1.72 (inactive),-0.997 (inactive),-0.764 (inactive)
CARQLRSAPPAGNASASA [FS-2758],3.01,4.5 (active),4.16 (active)
CARLGRQVDSAGNASASA [FS-1738],0.0659 (inactive),0.283 (inactive),1.6
CALEFWEGVFAGNASASA [HC938],0.499 (inactive),-0.214 (inactive),-0.35 (inactive)
